A selection: hits, their analogues and other compounds. The true share with any hit is near 3.1%.
ATG4B inh: ATG4B protease inhibitors, primary screen, biochemical, fluorescence, uHTS | Cysteine protease ATG4B (Homo sapiens), Q9Y4P1 | ATG4B cleavage of LC3-PLA2, NBD-HPC fluorescence, 1 h | inhibition, % at 8.33 µM | hit rate 0.51% among 340,000; in the data active means inhibition above about 40%
Target sequence (Q9Y4P1 whole entry, looked up): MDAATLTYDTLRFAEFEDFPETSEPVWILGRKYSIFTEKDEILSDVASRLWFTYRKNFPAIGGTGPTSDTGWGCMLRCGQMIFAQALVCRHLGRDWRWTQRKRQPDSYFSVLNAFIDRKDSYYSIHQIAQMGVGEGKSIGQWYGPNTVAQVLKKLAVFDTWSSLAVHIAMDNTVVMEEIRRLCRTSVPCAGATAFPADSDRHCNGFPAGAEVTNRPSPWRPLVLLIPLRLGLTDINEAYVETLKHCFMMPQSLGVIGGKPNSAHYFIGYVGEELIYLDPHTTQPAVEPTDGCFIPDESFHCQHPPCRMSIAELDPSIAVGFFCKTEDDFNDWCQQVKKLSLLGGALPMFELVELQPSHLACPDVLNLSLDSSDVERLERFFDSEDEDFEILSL
MEKK2mut PB1 HTS: MEK5 binding signal on mutant MEKK2 PB1, primary screen, biochemical, multiplex bead flow cytometry, Alexa488-MEK5 | Alexa488-MEK5 binding to MEKK2 mutant | percent response, % at 10 µM | hit rate 0.35% among 290,000 | AID 1530, 2009; in the data active means percent response above about 24%, passing the limit was not always enough
PREPL inh: PREPL enzyme inhibitors, primary screen, biochemical, fluorescence polarization; inhibition, % at 5.96 µM; Prolyl endopeptidase-like (Homo sapiens), Q4J6C6; AID 2751, 2010; recombinant PREPL, fluorescence polarization activity-based probe; hit rate 0.68% among 320,000;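 further: 0% = enzyme with DMSO and 100% = wells lacking enzyme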
MEKK3 PB1 HTS: modulators of MEKK3-MEK5 PB1 binding, primary screen, biochemical, wildtype MEKK3, multiplex bead flow cytometry, Alexa488-MEK5; Mitogen-activated protein kinase kinase kinase 3 (Homo sapiens), Q99759; binding response (% of control), % at 10 µM; hit rate 1.4% among 290,000; bead-based flow cytometry, Alexa488-MEK5 binding to MEKK3; actives lie on both sides; 0 = blocked by unlabeled MEK5, 100 = vehicle; AID 1529, 2009;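 active means binding response more than 3 SD above or below the average of its plate-row segment, actives on both sides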;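 further: Alexa488 bead fluorescence after subtracting the streptavidin-only scavenger bead signal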
UBC13 inh: UBC13 polyubiquitin chain formation inhibitors, primary screen, biochemical, TR-FRET, uHTS; AID 485273, 2010; inhibition, % at 20 µM; hit rate 0.47% among 330,000; Ubiquitin-conjugating enzyme E2 N (Homo sapiens), P61088; in the data active means inhibition above about 45%, passing the limit was not always enough
MEKK2wt PB1 HTS: modulators of MEK5 binding to wildtype MEKK2, primary screen, biochemical, multiplex bead flow cytometry, Alexa488-MEK5. Mitogen-activated protein kinase kinase kinase 2 (Homo sapiens), Q9Y2U5. Alexa488-MEK5 binding to MEKK2 WT; actives lie on both sides. binding response (% of control), % at 10 µM. hit rate 1.1% among 290,000. AID 1531, 2009; in the data active means binding response below about 67% or above about 130%
PREPL confirm: human PREPL enzyme inhibitors, confirmation, biochemical, fluorescence polarization; shares compounds with PREPL inh; recombinant PREPL, fluorescence polarization activity probe; inhibition, % at 5.96 µM; hit rate 67% among 2,000;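 further: 0% = protein with DMSO and 100% = wells lacking protein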
Active calls of the source: *; ? = inconclusive; . = no result shown. Unless noted, no stated cut-off is given here; in the data, active means inhibition above about 43%; inactive means the rest.

SMILES	ATG4B inh	MEKK2mut PB1 HTS	PREPL inh	MEKK3 PB1 HTS	UBC13 inh	MEKK2wt PB1 HTS	PREPL confirm
CCOc1ccc(NC(=O)CCCn2c(=S)[nH]c3ccsc3c2=O)cc1	1	-8	0	97	?	97	.
O=C(O)C1CCCN(S(=O)(=O)c2ccccc2)C1 (stereo not given)	7	-4	-14	101	-4	101	.
CCOc1ccc(S(=O)(=O)N2CCCC(C(=O)Nc3ccccc3)C2)cc1 (stereo not given)	-9	-5	-5	98	-6	90	.
CN1CCN(C(c2cccc(C(F)(F)F)c2)c2nnnn2C(C)(C)C)CC1 (stereo not given)	-2	-2	43*	93	8	100	32
CCN(CCN(C)C)C(=O)C1CCN(S(=O)(=O)c2c(C)noc2/C=C/c2ccccc2F)CC1	-8	11	44*	102	4	117	42
COc1ccc(C(=O)/C=C/Nc2cc(C)ccn2)cc1	-5	4	24	94	-6	109	.
CCN1CCN(c2ccc(NC(=O)COc3ccc(Cl)cc3C)cc2)CC1	-8	.	43*	.	13	.	53*
Nc1ncnc2c1ncn2[C@@H]1O[C@H](CNC(=O)[C@@H](N)C2CCCCC2)[C@@H](O)[C@H]1O	3	.	.	.	.	.	.
CCCN1CCc2c(sc(NC(=S)NC(=O)c3ccccc3)c2C#N)C1	-3	8	61*	95	-59	0.0*	26
O=C1OC[C@H]2CCCN2C(=O)[C@@H](CC(=O)N(CCO)Cc2ccccc2)C/C=C\CC[C@H]1Cc1ccc(F)cc1	-3	.	45*	.	5	.	41
O=C1OC[C@@H]2CCCN2C(=O)[C@@H](CC(=O)N(CCO)Cc2ccccc2)C/C=C\C[C@H]1Cc1ccc(F)cc1	-5	.	53*	.	10	.	40
COc1ccc(/C=C/c2cccc[n+]2C)c(O)c1	8	3	-1	104	-45	105	.
CCO[C@@H]1OC(C(=O)N2CCOCC2)=C[C@H](c2ccc(C(F)(F)F)cc2)[C@H]1CCCO	10	5	2	90	3	106	.
COc1ccc(C2CC(c3cccc(C)c3)n3nc(N)nc3N2)cc1 (stereo not given)	-8	-1	55*	100	-2	102	59*
Cc1ccnc(NC(=O)CSc2nnc3c(n2)[nH]c2ccccc23)c1	.	-8	2	100	-10	88	.
Cc1cc(C)c2nc(N3C(=O)C(O)=C(C(=O)c4ccco4)C3c3ccco3)sc2c1 (stereo not given)	11	1	44*	99	-14	98	53*
N#Cc1cccc(NC(=O)CSc2ccc3c4c(cccc24)C(=O)c2ccccc2-3)c1	-6	-7	10	92	.	77	.
COc1ccc(NS(=O)(=O)c2cc(NC(=O)c3cc(F)c(F)c(F)c3F)ccc2N2CCCC2)cc1	-8	-26	46*	84	-8	80	39
CCCn1c2ccccc2c2cnn(CC(=O)N3CCN(C4CCCCC4)CC3)c(=O)c21	-12	3	15	103	30	104	.
CC(C)=CCC/C(C)=C/CNC(=O)CC1C[C@H](C(=O)N2CCOCC2)[C@@]2(C)c3[nH]c4ccccc4c3CCN2C1=O (stereo not given in full)	-17	.	57*	.	29	.	33
CN1CCN(C(=O)C2=C[C@@H](c3ccc(C(F)(F)F)cc3)C[C@@H](OCCCCO)O2)CC1	-9	4	45*	104	3	102	54*
Cc1noc(NS(=O)(=O)c2ccc(NC(=O)Nc3ccc(Cl)c(Cl)c3)cc2)c1C	15	-12	48*	96	-22	92	46*
Nc1nc(-c2ccccc2)c(N=Nc2ccccc2Cl)s1	1	-2	61*	79	-197	88	62*
Cc1ccc(C2(C)NC(=O)N(CC(=O)N(c3ccccc3)C3CCS(=O)(=O)C3)C2=O)cc1 (stereo not given)	-10	.	51*	.	5	.	42
CC(C)(C)c1ccc(S(=O)(=O)NCCc2ccncc2)cc1	-12	-4	-10	92	9	95	.
CCOC(=O)C1CCN(S(=O)(=O)c2ccc(C)c(C)c2)CC1	6	-13	2	100	5	89	.
